# PMC4336329 (PLoS ONE, 2015)
# Among all 310,000 compounds or so, about 14,000 (4.5%) showed an effect of 50% or more. The effect is printed as a negative number. The list comes from a sample in which strong results are over-represented; it also holds similar structures and randomly drawn compounds.
# Target: human ether-à-go-go-related gene (hERG) potassium channel (human, UniProt Q12809)
# Experiment: primary screen, population patch clamp on CHO cells stably expressing hERG; higher = less effect of the substance
# 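Further: peak tail current of the secondary pulse compared with the same well before compound.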
# human ether-à-go-go-related gene (hERG) potassium channel, sequence (Q12809 whole entry, looked up): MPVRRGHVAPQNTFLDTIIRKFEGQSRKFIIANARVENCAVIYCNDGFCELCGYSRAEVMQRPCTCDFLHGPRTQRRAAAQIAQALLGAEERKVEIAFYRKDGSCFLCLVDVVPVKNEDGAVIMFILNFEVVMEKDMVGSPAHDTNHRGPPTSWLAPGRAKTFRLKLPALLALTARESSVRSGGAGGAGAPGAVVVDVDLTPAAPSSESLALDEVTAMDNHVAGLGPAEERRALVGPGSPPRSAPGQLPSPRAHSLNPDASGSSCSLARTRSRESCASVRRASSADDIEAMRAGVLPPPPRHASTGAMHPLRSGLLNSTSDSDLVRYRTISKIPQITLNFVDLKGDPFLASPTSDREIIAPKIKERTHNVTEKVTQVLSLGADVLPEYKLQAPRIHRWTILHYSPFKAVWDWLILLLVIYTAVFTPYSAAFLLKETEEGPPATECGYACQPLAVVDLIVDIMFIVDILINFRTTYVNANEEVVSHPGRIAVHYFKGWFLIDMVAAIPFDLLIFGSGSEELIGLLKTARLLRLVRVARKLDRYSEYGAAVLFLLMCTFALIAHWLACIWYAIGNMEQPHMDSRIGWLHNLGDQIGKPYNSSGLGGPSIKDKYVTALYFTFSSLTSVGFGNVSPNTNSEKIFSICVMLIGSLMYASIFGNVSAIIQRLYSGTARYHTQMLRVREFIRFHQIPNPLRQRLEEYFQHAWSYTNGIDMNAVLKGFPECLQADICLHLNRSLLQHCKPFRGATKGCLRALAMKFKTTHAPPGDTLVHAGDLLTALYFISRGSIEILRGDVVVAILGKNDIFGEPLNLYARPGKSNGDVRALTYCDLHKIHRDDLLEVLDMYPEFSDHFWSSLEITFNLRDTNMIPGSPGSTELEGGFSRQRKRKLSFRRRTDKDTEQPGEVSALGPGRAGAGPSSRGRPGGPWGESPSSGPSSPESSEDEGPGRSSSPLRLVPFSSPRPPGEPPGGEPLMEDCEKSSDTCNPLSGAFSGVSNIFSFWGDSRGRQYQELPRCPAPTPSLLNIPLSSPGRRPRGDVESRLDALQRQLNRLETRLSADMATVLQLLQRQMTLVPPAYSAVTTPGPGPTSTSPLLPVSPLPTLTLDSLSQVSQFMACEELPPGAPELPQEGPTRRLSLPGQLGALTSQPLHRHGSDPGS
row,SMILES,"hERG current change (%, negative = inhibition) at 10uM [%]"
1,Cc1ccc2c(c1)C1CN(C)CCC1N2C(=O)Cc1cccs1.Cl (stereo not drawn),-46.9
2,CC(C)(C)C(=O)/C=C(\N)c1ccncc1,1.74
3,O=C(/C(=N\Nc1ccc([N+](=O)[O-])cc1)Sc1nnnn1-c1ccccc1)c1ccccc1,17.9
4,NC(=O)c1cc([N+](=O)[O-])cc2c1C=Cc1ccccc1O2,2.92
5,Cc1ccn2cc(-c3cccc(NC(=O)c4cccs4)c3)nc2c1,-48.7
6,CCCCc1c(C)nc2ccccc2c1SCCC(=O)O,14.8
7,CC(=O)NNC(=O)CCn1c2c(c3ccccc31)CCCC2,9.01
8,O=C(COC(=O)c1ccc([N+](=O)[O-])cc1)Nc1cccnc1Cl,-1.85
9,COc1ccc(NC(=O)N(Cc2cc3cc(OC)ccc3[nH]c2=O)CC2CCCO2)cc1 (stereo not drawn),-31.6
10,O=C(c1ccc2c3n(nc2c1)-c1ccccc1CO3)N1CCOCC1,-8.48
11,O=C(NCCO)Nc1ccc2nsnc2c1,-5.93
12,COc1ccc2cc(-c3cc(C(=O)OCC(=O)NC4CCS(=O)(=O)C4)c4ccccc4n3)ccc2c1 (stereo not drawn),16.1
13,CNCc1c(OCc2ccccc2)ccc2ccccc12.Cl,-34.1
14,COc1ccc(CNc2nc3nc(C)c(Cl)c(C)n3n2)cc1OC,-7.54
15,O=C(NCCN1CCN(C(=O)c2c(F)cccc2F)CC1)C(=O)Nc1ccc(Cl)cc1,-32.5
16,Cc1nnc(NCCc2ccccc2)c2ccccc12,-18.1
17,Cl.OC(COCCOc1ccc(Br)cc1)CN1CCCCC1 (stereo not drawn),-37.1
18,CCOC(=O)c1cnc2ccc(C(=O)OC)cc2c1NCCc1ccc(OC)c(OC)c1,-3.95
19,Cc1ccc(-c2nnc3sc(CCc4ccccc4)nn23)cc1,6.39
20,CCN1CCN(c2ccc(S(=O)(=O)N3CCCCC3)cc2NC(=O)c2cc3ccccc3o2)CC1,-53.7

row,SMILES,"hERG current change (%, negative = inhibition) at 10uM [%]"
1,COc1ccc(-c2[nH]ncc2CN2CCN(C(=O)c3cccs3)CC2)c(F)c1,-21.5
2,CC1(C)Cc2c(C#N)c(N3CCN(C(=O)c4ccco4)CC3)nc(Cc3ccccc3)c2CO1,-25.3
3,C/C(=N/O)c1ccc2c(c1)OCCOCCOc1cc(/C(C)=N/O)ccc1OCCOCCO2,-77.3
4,CC1CCN(CCc2nc3cc(NS(=O)(=O)c4ccc(F)cc4)ccc3n2C)CC1,-70.8
5,Cc1ccc(-c2nnc(N3CCC(C)CC3)c3ccccc23)cc1,3.1
6,COC(=O)c1c(C)[nH]c(C(=O)CN(C)CC(=O)Nc2cccc(F)c2)c1C,-22.2
7,c1ccc(C2CN3CCC2CC3)cc1 (stereo not drawn),-5.74
8,C=CCNc1nc2c(c(=O)[nH]c(=O)n2C)n1CCCc1ccccc1,-4.44
9,COc1cc(/C(C)=N/N2CCN(c3ccccc3OC)CC2)ccc1O,-9.07
10,CN1CCN(C(=O)/C(=C/c2cccs2)NC(=O)c2ccco2)CC1,-70.5
11,COc1ccc(CN2CCN(c3ccccn3)CC2)c(OC)c1C.O=C(O)C(=O)O,-37.1
12,CC1CCN(CCCNC(=O)c2ccc(CSCc3cccc(Cl)c3)o2)CC1,-74.8
13,Cc1ccc(NC(=O)COc2cccc(-n3cnnn3)c2)cc1[N+](=O)[O-],-0.307
14,COc1ccccc1N1CCN(C(=O)c2cc(=O)c3cc(C)ccc3o2)CC1,-50.7
15,CCc1nc(N2CCN(C(=O)c3ccco3)CC2)c(C#N)c2c1COC(C)(C)C2,-52.1
16,COc1ccccc1CNCc1ccc(OC)c(OC)c1OC.O=C(O)C(=O)O,-8
17,COc1ccc(C(=O)N2CCN(S(=O)(=O)c3ccc(F)cc3)CC2)cc1OC,10.9
18,CCOC(=O)c1c(NC(=O)CSc2nnc(-c3cccc(C)c3)n2CC)sc(C(C)=O)c1C,-18.9
19,Nc1nc2n(n1)C(c1c(F)cccc1Cl)CC(c1ccc(F)cc1)N2 (stereo not drawn),-62.4
20,CCCn1c2ccccc2c2cnn(CC(=O)NCCOC)c(=O)c21,-5.71

row,SMILES,"hERG current change (%, negative = inhibition) at 10uM [%]"
1,Cc1cccn2c(=O)c(/C=C(\C#N)C(=O)NCc3ccco3)c(N3CCOCC3)nc12,-50.9
2,CCC1CCCCN1C(=O)NC(=O)c1ccccc1 (stereo not drawn),30.3
3,COc1ccc(C(=O)N(C)Cc2cnn(Cc3ccccc3)c2)cc1S(=O)(=O)N1CCOCC1,-27
4,COc1ccc(NC(=O)CSCc2ccc([N+](=O)[O-])cc2)cc1OC,-17.5
5,CCOc1ccccc1C1CC(c2cccc(NS(C)(=O)=O)c2)=NN1C(=O)c1ccccc1 (stereo not drawn),-38.1
6,O=C(CSc1nnc(NC2CCCCC2)s1)NC1CCS(=O)(=O)C1 (stereo not drawn),-0.507
7,Cc1ccc(NC(=O)/C(=C/c2cccs2)NC(=O)c2ccco2)c(C)c1,-9.56
8,Cc1ccc(CCNC(=O)CN2CCN(Cc3ccccc3F)C2=O)cc1,-8.3
9,Cn1cnnc1Sc1cc(N2CCN(S(=O)(=O)c3ccc(Cl)c(Cl)c3)CC2)ccc1[N+](=O)[O-],-10.6
10,Cc1cc(C)n2nc(NCc3cccc(Br)c3)nc2n1,-70
11,CCN(CC)CCn1cnc2c1c(=O)n(CCOC(=O)c1cc(OC)c(OC)c(OC)c1)c(=O)n2C.Cl,-60.3
12,Fc1ccc(C2=CC(c3ccco3)n3nnnc3N2)cc1 (stereo not drawn),-6.76
13,COC(=O)c1ccccc1NC(=O)C1CCN(C(=O)N2CCOc3ccccc32)CC1,-59.6
14,CCCn1c2ccccc2c2cnn(CC(=O)NCCCN3CCN(c4ccccc4)CC3)c(=O)c21,-74.2
15,COc1ccc(N2CCN(C(=O)c3cc(=O)[nH]c4ccccc34)CC2)cc1,-0.412
16,O=C(Nc1ccccc1)C1=C(O)CC(c2ccoc2)CC1=Nc1ccccc1 (stereo not drawn),15
17,CCN(Cc1nc2cc(Cl)ccc2c(=O)[nH]1)C(=O)c1cccc(OCc2c(C)noc2C)c1,-57.4
18,COc1cc(C2C(C#N)=C(N)N(c3cccnc3)C3=C2C(=O)CCC3)ccc1O (stereo not drawn),-12
19,CC(C)(O)C#Cc1ccc(C(=O)N2CCN(c3ccc([N+](=O)[O-])cc3)CC2)cc1,-70.4
20,c1cc(C(c2nnnn2C2CCCCC2)N2CCN3CCCC3C2)ccn1 (stereo not drawn),-1.98
